{"source": "ChEMBL document CHEMBL1961873", "about": "“Compounds: GSK PKIS; Assays: Nanosyn kinase panel” (2012)"}
{"molecular_target": "Casein kinase I isoform alpha (Homo sapiens) (UniProt P48729)", "sequence (P48729 2-337 limits assumed)": "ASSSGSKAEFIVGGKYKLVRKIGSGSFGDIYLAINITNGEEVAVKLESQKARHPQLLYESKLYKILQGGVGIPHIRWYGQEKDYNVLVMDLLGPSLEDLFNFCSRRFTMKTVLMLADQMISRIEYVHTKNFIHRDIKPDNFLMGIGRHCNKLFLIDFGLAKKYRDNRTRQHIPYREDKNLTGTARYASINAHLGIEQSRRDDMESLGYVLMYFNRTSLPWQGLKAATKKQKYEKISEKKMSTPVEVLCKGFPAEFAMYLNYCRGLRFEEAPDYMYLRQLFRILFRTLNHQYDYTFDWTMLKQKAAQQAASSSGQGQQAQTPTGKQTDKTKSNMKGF", "details": "at 1 µM", "units": {"inhibition": "%"}}
{"smiles": "NC(=O)c1cc(-c2ccncc2)cc(-c2ccccc2)c1N", "inhibition": 7.76}
{"smiles": "COc1cc2ncn(-c3cc(OCc4cccs4)c(C(N)=O)s3)c2cc1OC", "inhibition": 3.36}
{"smiles": "COc1ccc(C2=C(N3CCc4ccccc43)C(=O)NC2=O)cc1", "inhibition": 8.77}
{"smiles": "NS(=O)(=O)c1ccc(N/N=C2\\C(=O)Nc3ccc(C(=O)NCCCn4ccnc4)cc32)cc1", "inhibition": 6.05}
{"smiles": "O=C(Nc1n[nH]c2nc(-c3ccc(O)cc3)c(Br)cc12)C1CC1", "inhibition": 5.83}
{"smiles": "Clc1ccc(CNc2nccc(-c3cnn4ncccc34)n2)cc1", "inhibition": 16.9}
{"smiles": "CS(=O)(=O)CCNCc1ccc(-c2ccc3ncnc(Nc4ccc(OCc5ccccc5)c(Br)c4)c3c2)o1", "inhibition": 0.68}
{"smiles": "c1ccc(Oc2ccc(Nc3ncc(-c4ccccc4)o3)cc2)cc1", "inhibition": 7.2}
{"smiles": "Cc1ccc(NC(=O)c2ccoc2)cc1-c1ccc(C(=O)NCC2CC2)cc1", "inhibition": 1.47}
{"smiles": "C/C(Nc1ccc(S(N)(=O)=O)cc1)=C1/C(=O)Nc2ccccc21", "inhibition": 8.53}
{"smiles": "Fc1ccc(-c2c(-c3ccncc3)nc3n2CCS3)cc1", "inhibition": 4.21}
{"smiles": "O=C(Nc1ccc(Oc2ccc3[nH]c(NC(=O)c4ccccc4)nc3c2)cc1)Nc1cc(C(F)(F)F)ccc1F", "inhibition": 3.79}
{"smiles": "O=C1NC(=O)C(c2cccc(Cl)c2)=C1Nc1ccc(Cl)c(C(=O)O)c1", "inhibition": 2.57}
{"smiles": "NS(=O)(=O)c1ccc(Nc2cc(-c3ccc(O)c(F)c3)n[nH]2)cc1", "inhibition": 4.49}
{"smiles": "COC(=O)Nc1nc2ccc(Sc3ccc(NC(=O)Nc4cc(C(F)(F)F)ccc4F)cc3)cc2[nH]1", "inhibition": 1.98}
{"smiles": "Cc1nnc(-c2ccc(C)c(-c3ccc(C(=O)NCc4ccc(Cl)cc4)cc3)c2)o1", "inhibition": 4.63}
{"smiles": "COc1ccc2ncn(-c3cc(O[C@H](C)c4ccccc4Cl)c(C(N)=O)s3)c2c1", "inhibition": 2.16}
{"smiles": "COc1cc(N2CCN(C(C)C)CC2)ccc1Nc1nc(Nc2ccc(F)cc2C(=O)NC[C@@H](O)CO)c2cc[nH]c2n1", "inhibition": 12.9}
{"smiles": "NS(=O)(=O)c1ccc(N/N=C2\\C(=O)Nc3ccc(-c4cnco4)cc32)cc1", "inhibition": 3.06}
{"smiles": "CN1CCN(CCCNc2nc3ccc(Oc4ccc(NC(=O)Nc5cc(C(F)(F)F)ccc5F)cc4)cc3[nH]2)CC1", "inhibition": 0.56}
{"smiles": "Fc1ccc(-c2ncn(C3CCNCC3)c2-c2ccnc(Oc3ccc(Oc4ccccc4)cc3)n2)cc1", "inhibition": 49.6}
{"smiles": "COc1cc(Nc2ncc3c(C)nc(-c4cccc(Oc5ccccc5)c4)n3n2)cc(OC)c1OC", "inhibition": 3.63}
{"smiles": "CCc1ccc(Oc2nccc(-c3c(-c4ccc(F)cc4)ncn3C3CCNCC3)n2)cc1", "inhibition": 36.5}
{"smiles": "Cc1ccc(C(=O)NC(C)C)cc1-c1ccc(C(=O)NCC2CC2)cc1", "inhibition": -5.5}
{"smiles": "COc1cccc(-n2cnc3c(N/N=C/c4ccncc4)ncnc32)c1", "inhibition": 0.8}
{"smiles": "Fc1ccc(-c2ncn(C3CCNCC3)c2-c2ccnc(Oc3ccc4c(c3)OCO4)n2)cc1", "inhibition": 31}
{"smiles": "O=C(NCC1CC1)c1ccc(-c2cccc(C(=O)NC3CC3)c2)cc1", "inhibition": 3.38}
{"smiles": "C#Cc1cccc(Nc2ncnc3ccc(OCCCCNCCS(C)(=O)=O)cc23)c1", "inhibition": 7.93}
{"smiles": "NCc1ccc(-n2c(-c3nonc3N)nc3cnccc32)cc1", "inhibition": 9.76}
{"smiles": "O=C(Nc1n[nH]c2cc(-c3ccccc3)ccc12)C1CC1", "inhibition": 5.68}
{"smiles": "CCS(=O)(=O)c1ccc(OC)c(Nc2ncc(-c3cccc(-c4ccccc4F)c3)o2)c1", "inhibition": 4.53}
{"smiles": "CNC(=O)c1cncc(/C=C/c2c(C)cccc2C)c1", "inhibition": 2.33}
{"smiles": "CCC(=O)Nc1ccc(C)c(-c2ccc(C(=O)NCC3CC3)cc2)c1", "inhibition": 3.41}
{"smiles": "c1ccc(-c2n[nH]cc2-c2ccnc(-c3ccc(OCCN4CCOCC4)cc3)c2)nc1", "inhibition": 1.39}
{"molecular_target": "Casein kinase I isoform gamma-1 (Homo sapiens) (UniProt Q9HCP0)", "sequence (Q9HCP0 whole entry, looked up, canonical isoform)": "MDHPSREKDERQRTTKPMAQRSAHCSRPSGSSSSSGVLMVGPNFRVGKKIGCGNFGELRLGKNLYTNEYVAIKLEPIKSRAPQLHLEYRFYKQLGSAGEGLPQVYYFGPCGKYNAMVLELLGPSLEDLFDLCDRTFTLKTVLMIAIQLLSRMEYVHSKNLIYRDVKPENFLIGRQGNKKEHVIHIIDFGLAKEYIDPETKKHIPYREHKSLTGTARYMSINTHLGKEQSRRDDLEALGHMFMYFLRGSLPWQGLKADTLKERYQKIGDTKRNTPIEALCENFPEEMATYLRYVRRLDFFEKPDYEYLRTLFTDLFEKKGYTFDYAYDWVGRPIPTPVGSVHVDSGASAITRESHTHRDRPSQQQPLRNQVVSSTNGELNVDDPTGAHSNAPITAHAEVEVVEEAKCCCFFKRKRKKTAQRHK", "details": "at 0.1 µM", "units": {"inhibition": "%"}}
{"smiles": "NC(=O)c1cc(-c2ccncc2)cc(-c2ccccc2)c1N", "inhibition": 4.75}
{"smiles": "COc1cc2ncn(-c3cc(OCc4cccs4)c(C(N)=O)s3)c2cc1OC", "inhibition": -0.26}
{"smiles": "COc1ccc(C2=C(N3CCc4ccccc43)C(=O)NC2=O)cc1", "inhibition": 3.77}
{"smiles": "NS(=O)(=O)c1ccc(N/N=C2\\C(=O)Nc3ccc(C(=O)NCCCn4ccnc4)cc32)cc1", "inhibition": 5.08}
{"smiles": "O=C(Nc1n[nH]c2nc(-c3ccc(O)cc3)c(Br)cc12)C1CC1", "inhibition": 4.64}
{"smiles": "Clc1ccc(CNc2nccc(-c3cnn4ncccc34)n2)cc1", "inhibition": 0.12}
{"smiles": "CS(=O)(=O)CCNCc1ccc(-c2ccc3ncnc(Nc4ccc(OCc5ccccc5)c(Br)c4)c3c2)o1", "inhibition": 0.63}
{"smiles": "c1ccc(Oc2ccc(Nc3ncc(-c4ccccc4)o3)cc2)cc1", "inhibition": 0.74}
{"smiles": "Cc1ccc(NC(=O)c2ccoc2)cc1-c1ccc(C(=O)NCC2CC2)cc1", "inhibition": 2.78}
{"smiles": "C/C(Nc1ccc(S(N)(=O)=O)cc1)=C1/C(=O)Nc2ccccc21", "inhibition": -0.74}
{"smiles": "Fc1ccc(-c2c(-c3ccncc3)nc3n2CCS3)cc1", "inhibition": -1.2}
{"smiles": "O=C(Nc1ccc(Oc2ccc3[nH]c(NC(=O)c4ccccc4)nc3c2)cc1)Nc1cc(C(F)(F)F)ccc1F", "inhibition": 2.09}
{"smiles": "O=C1NC(=O)C(c2cccc(Cl)c2)=C1Nc1ccc(Cl)c(C(=O)O)c1", "inhibition": 2.32}
{"smiles": "NS(=O)(=O)c1ccc(Nc2cc(-c3ccc(O)c(F)c3)n[nH]2)cc1", "inhibition": -2}
{"smiles": "COC(=O)Nc1nc2ccc(Sc3ccc(NC(=O)Nc4cc(C(F)(F)F)ccc4F)cc3)cc2[nH]1", "inhibition": -0.12}
{"smiles": "Cc1nnc(-c2ccc(C)c(-c3ccc(C(=O)NCc4ccc(Cl)cc4)cc3)c2)o1", "inhibition": 0.71}
{"smiles": "COc1ccc2ncn(-c3cc(O[C@H](C)c4ccccc4Cl)c(C(N)=O)s3)c2c1", "inhibition": 0.39}
{"smiles": "COc1cc(N2CCN(C(C)C)CC2)ccc1Nc1nc(Nc2ccc(F)cc2C(=O)NC[C@@H](O)CO)c2cc[nH]c2n1", "inhibition": 2.26}
{"smiles": "NS(=O)(=O)c1ccc(N/N=C2\\C(=O)Nc3ccc(-c4cnco4)cc32)cc1", "inhibition": -2.5}
{"smiles": "CN1CCN(CCCNc2nc3ccc(Oc4ccc(NC(=O)Nc5cc(C(F)(F)F)ccc5F)cc4)cc3[nH]2)CC1", "inhibition": -1.36}
{"smiles": "Fc1ccc(-c2ncn(C3CCNCC3)c2-c2ccnc(Oc3ccc(Oc4ccccc4)cc3)n2)cc1", "inhibition": 6.35}
{"smiles": "COc1cc(Nc2ncc3c(C)nc(-c4cccc(Oc5ccccc5)c4)n3n2)cc(OC)c1OC", "inhibition": 1.67}
{"smiles": "CCc1ccc(Oc2nccc(-c3c(-c4ccc(F)cc4)ncn3C3CCNCC3)n2)cc1", "inhibition": 3.65}
{"smiles": "Cc1ccc(C(=O)NC(C)C)cc1-c1ccc(C(=O)NCC2CC2)cc1", "inhibition": -2.95}
{"smiles": "COc1cccc(-n2cnc3c(N/N=C/c4ccncc4)ncnc32)c1", "inhibition": -3.8}
{"smiles": "Fc1ccc(-c2ncn(C3CCNCC3)c2-c2ccnc(Oc3ccc4c(c3)OCO4)n2)cc1", "inhibition": 5.84}
{"smiles": "O=C(NCC1CC1)c1ccc(-c2cccc(C(=O)NC3CC3)c2)cc1", "inhibition": 2.43}
{"smiles": "C#Cc1cccc(Nc2ncnc3ccc(OCCCCNCCS(C)(=O)=O)cc23)c1", "inhibition": 0.79}
{"smiles": "NCc1ccc(-n2c(-c3nonc3N)nc3cnccc32)cc1", "inhibition": 5.74}
{"smiles": "O=C(Nc1n[nH]c2cc(-c3ccccc3)ccc12)C1CC1", "inhibition": 5.13}
{"smiles": "CCS(=O)(=O)c1ccc(OC)c(Nc2ncc(-c3cccc(-c4ccccc4F)c3)o2)c1", "inhibition": 0.32}
{"smiles": "CNC(=O)c1cncc(/C=C/c2c(C)cccc2C)c1", "inhibition": -2.91}
{"smiles": "CCC(=O)Nc1ccc(C)c(-c2ccc(C(=O)NCC3CC3)cc2)c1", "inhibition": 2.54}
{"smiles": "c1ccc(-c2n[nH]cc2-c2ccnc(-c3ccc(OCCN4CCOCC4)cc3)c2)nc1", "inhibition": -1.07}
